# Results published in PubChem BioAssay (NCATS).
# Records with an inconclusive call do not appear. The source made the active and inactive calls. Unless noted, calls follow the shape of the dose curve; as a rule, active = well fitted curve in the direction sought with a large enough effect; inconclusive = small, poorly fitted or top-dose-only effect, or another doubt; inactive = no such curve, though single readings can be large; an effect the other way counts as inactive or inconclusive.
# Key:
# [1] = biological target: Lysosomal acid glucosylceramidase (Homo sapiens) (UniProt P04062); experiment: Glucocerebrosidase-p2 (AID 348; in the data active = potency below about 10 µM; also: potency is read from the fitted curve at half-maximal effect); details: purified GBA, blue fluorogenic substrate, 40 min
# Summary of the method: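 Compounds titrated from 0.6 nM upwards against 0.2 nM enzyme in pH 5.9 citric acid/KH2PO4, taurocholate, tween-20; blue fluorogenic substrate 80 uM, 40 min room temperature, stopped and read Ex 365/Em 440 for AC50.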
# [2] = AP1 Signaling Pathway (AID 357; active = well fitted curve in either direction with a large enough effect, not every such curve was filed as active;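 also: ME-180 reporter cells stimulated with EGF at its EC50 level; % is scaled to controls: 0 for no effect and ±100 for the full control effect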); details: ME-180 AP-1-bla reporter, EGF-induced, beta-lactamase ratio, 5 h; at 7.69 µM (top of the series) unless noted
# Summary of the method: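 AP-1-bla ME-180 cells, Opti-MEM + 0.5% dialyzed FBS, plated overnight 37 °C. Cpd titration + EC50 EGF, 5 h 37 °C. CCF4 2.5 h RT; ex 405, em 460/530 ratio → %activity, AC50.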
# [3] = NFAT Signaling Pathway (AID 444; active = well fitted curve in either direction with a large enough effect, not every such curve was filed as active;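 also: carbachol stimulus at about its EC50 of 1 µM final; % is scaled to controls: 0 for no effect and ±100 for the full control effect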); details: Jurkat NFAT-bla M1, carbachol, beta-lactamase ratio, 5 h; at 7.69 µM (top of the series) unless noted
# Summary of the method: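 Read-out: CCF4 FRET ratio (460 nm/530 nm) after 1 h RT dye loading, used for %activity and AC50 from titration series. Cells: Jurkat NFAT-β-lactamase/M1 line, treated with compound plus 1 uM carbachol for 5 h, 37 °C.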
# [4] = Stat Signaling Pathway (AID 446; active = well fitted curve in either direction with a large enough effect, not every such curve was filed as active;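 also: ME-180 cervical cancer cells given 40 pM IL-6 alongside compound; SIE-controlled beta-lactamase reporter measured as 460/530 nm FRET emission ratio; % is scaled to controls: 0 for no effect and ±100 for the full control effect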); details: ME-180 (cervical carcinoma) SIE beta-lactamase reporter, IL-6 stimulated, 5 h; at 7.69 µM (top of the series) unless noted
# Summary of the method: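 IL-6/STAT signaling read in ME-180 cells via an SIE beta-lactamase reporter. Stimulus was 40 pM IL-6 (its AC50) for 5 hrs, so both activation and inhibition register.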
# [5] = biological target: Glucocorticoid receptor (Homo sapiens) (UniProt P04150); experiment: GR-GFP Redistribution (AID 450;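 active = compounds whose dose series gives a full or clear partial fitted curve of increased nuclear translocation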; also: potency is read from the fitted curve at half-maximal effect); details: U2OS GR-GFP nuclear translocation, laser cytometry, 2 h
# [6] = biological target: Glucocorticoid receptor (Homo sapiens) (UniProt P04150); experiment: GR-EFC Redistribution (AID 451; calls by dose curve; also: potency is read from the fitted curve at half-maximal effect); details: CHO-K1 GR-EFC translocation, beta-gal luminescence, 2 h
# Summary of the method: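 Translocation of GR-ED fusion to nuclear EA restores b-gal, read by luminescence after 1 h room-temperature detection. Engineered CHO-K1 biosensor cells, 1,000/well, exposed 2 h at 37 C to titrations up to 46 uM final.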
# [7] = biological target: Mitogen-activated protein kinase 10 (Mus musculus) (UniProt Q61831); experiment: JNK3 AlphaScreen Assay (AID 530; active = well fitted curve in either direction with a large enough effect, not every such curve was filed as active;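 also: kinase came from lysate of stimulated human HepG2 cells; signal reports phosphorylation of biotinylated GST-cJun 1-79 at Ser73 with 10 µM ATP; % is scaled to controls: 0 for no effect and ±100 for the full control effect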); details: JNK3 lysate, c-Jun phosphorylation; series mostly up to 57.1 µM
# Summary of the method: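 Room-temperature AlphaScreen kinase assay; pre-activated HepG2 lysate as JNK3 source, biotin-GST-cJun(1-79) substrate, 10 uM ATP, compound 15 min preincubation.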
# [8] = biological target: 3',5'-cyclic-AMP phosphodiesterase 4B (Homo sapiens) (UniProt Q07343); experiment: qHTS Assay for Inhibitors of PDE-IV (AID 607; active = well fitted activation curve with a large enough effect in the main read-out, with a control signal flat, not every such curve was filed as active; also: % of control where 0% means no effect); details: HEK293 ACTOne CNG channel cells, membrane potential fluorescence; series mostly up to 22.9 µM
# Summary of the method: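 Live HEK293 cells with a modified cyclic nucleotide-gated (CNG) channel report intracellular cAMP via membrane-potential dye fluorescence (ex 535/em 590 nm). Endogenous PDE-IV was targeted. Compounds were tested at up to 22.9 uM final; RO 20-1724 100 uM served as control.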
# [9] = qHTS Assay for Lipid Storage Modulators (AID 1519; calls by dose curve); details: Drosophila S3 cells, BODIPY lipid droplet/cell ratio, laser cytometry, cells loaded with oleic acid; for activity change, negative = inhibition: at 57.5 µM (top of the series)
# Summary of the method: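 Cells seeded at 5,000 per well were treated with compounds over a concentration series and loaded with oleic acid (400 uM, as added). Lipid droplet fluorescence (488 nm excitation, 500-530 nm channel) was read by laser-scanning cytometry and normalized to 20 uM Triacsin C.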
# [10] = biological target: Dual specificity protein kinase CLK4 (Homo sapiens) (UniProt Q9HAZ1); experiment: qHTS Assay for Inhibitors of CDC-like Kinase 4 (Kinase-Glo Assay) (AID 1770); details: recombinant Clk4, Kinase-Glo ATP depletion luminescence; series mostly up to 66.7 µM; also: nearly all actives have a fitted effect of over 65% in size; also: potency is read from the fitted curve at half-maximal effect
# Summary of the method: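 Recombinant human Clk4 (25 nM) phosphorylated RS repeat peptide (100 uM) with 1 uM ATP in Tris pH 7.5/MgCl2/EGTA/DTT/Triton buffer for 4.5 h at room temperature. Residual ATP was quantified by Kinase-Glo luciferase luminescence.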
# [11] = biological target: Dual specificity protein kinase CLK4 (Homo sapiens) (UniProt Q9HAZ1); experiment: qHTS Assay for Inhibitors of CDC-like Kinase 4 (ADP-Glo Assay) (AID 1771); details: recombinant CLK4, ADP-Glo luminescence; series mostly up to 80 µM; also: nearly all actives have a fitted effect of over 70% in size; also: potency is read from the fitted curve at half-maximal effect
# Summary of the method: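 Kinase reaction: Clk4 at 25 nM, RS repeat peptide substrate at 100 uM, ATP at 1 uM, 1 hr, room temperature. Product ADP detected as luciferase signal via ADP-Glo.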
# [12] = biological target: Dual specificity protein kinase CLK4 (Homo sapiens) (UniProt Q9HAZ1); experiment: qHTS Assay for Inhibitors of CDC-like Kinase 4 (ADP-FP Assay) (AID 1795); details: Transcreener ADP fluorescence polarization; series mostly up to 50 µM; also: nearly all actives have a fitted effect of over 60% in size; also: potency is read from the fitted curve at half-maximal effect
# Summary of the method: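 Recombinant human Clk4 (6.25 nM) phosphorylated RS repeat peptide (100 uM) with 1 uM ATP in Tris pH 7.5/MgCl2/EGTA/DTT/Triton buffer for one hour. ADP was quantified by Transcreener competitive fluorescence polarization against an ADP calibration curve.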
# [13] = biological target: Ubiquitin carboxyl-terminal hydrolase 1 (Homo sapiens) (UniProt O94782); experiment: Inhibitors of USP1/UAF1: Pilot qHTS (AID 504865); details: purified USP1/UAF1, Ub-rhodamine cleavage fluorescence; series mostly up to 54.9 µM;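 also: rhodamine fluorescence freed from ubiquitin-rhodamine substrate followed over time; top concentration of the series differs between compounds; % is scaled to controls: 0 for no effect and ±100 for the full control effect; nearly all actives have a fitted effect of over 35% in size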
# Summary of the method: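 USP1/UAF1 complex (1nM) preincubated with compound 15 min at room temperature, then Ub-Rho substrate (150nM final) added. Fluorescence read kinetically at 480/540 nm, 6 reads every 60 seconds. Buffer: 50mM HEPES pH 7.8, 0.5mM EDTA, 0.1 mg/ml BSA, 1mM TCEP, 0.01% Tween-20.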
# [14] = biological target: Cytochrome P450 1A2 (Homo sapiens) (UniProt P05177); experiment: p450-cyp1a2 (AID 410; calls by dose curve; also: potency is read from the fitted curve at half-maximal effect;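 as to activity change, negative = inhibition: -100% = full effect of reference inhibitor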); details: recombinant CYP1A2, luciferin-ME demethylation, luminescence; series mostly up to 57 µM
# Summary of the method: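 Inhibition was calculated relative to 57 uM furafylline (full inhibition). The reaction used human CYP1A2 at 20nM with Luciferin-ME at its Km, 100uM, driven by an NADPH-regenerating system for 60 min at room temperature.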
# [15] = biological target: Cytochrome P450 3A4 (Homo sapiens) (UniProt P08684); experiment: qHTS Assay for Activators of Cytochrome P450 3A4 (AID 885); details: recombinant CYP3A4, Luciferin-PPXE luminescence, 60 min; series mostly up to 57.1 µM; also: nearly all actives have a fitted effect of over 65% in size
# Summary of the method: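 Quantitative HTS format: compounds preincubated with 20nM human CYP3A4 and Luciferin-PPXE substrate at KM, reaction started by NADPH regeneration, stopped after 60 min, luciferase luminescence read 20 min later.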
# [16] = biological target: Cytochrome P450 3A4 (Homo sapiens) (UniProt P08684); experiment: qHTS Assay for Inhibitors and Substrates of Cytochrome P450 3A4 (AID 884); details: recombinant CYP3A4, Luciferin-PPXE luminescence; series mostly up to 57.1 µM; also: potency is read from the fitted curve at half-maximal effect; nearly all actives have a fitted effect of over 50% in size
# Summary of the method: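 20 nM human CYP3A4 with 25 uM Luciferin-PPXE (at KM) in 200 mM KPO4, preincubated 10 min with compound; NADPH regeneration started a 60 min RT reaction. Luciferin detected by luminescence, normalized to 57 uM ketoconazole as full inhibition.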
# [17] = measured here: cell count channel max response
# [18] = measured here: lipid channel max response
# Chain of 3',5'-cyclic-AMP phosphodiesterase 4B (Homo sapiens) (Q07343 whole entry, looked up): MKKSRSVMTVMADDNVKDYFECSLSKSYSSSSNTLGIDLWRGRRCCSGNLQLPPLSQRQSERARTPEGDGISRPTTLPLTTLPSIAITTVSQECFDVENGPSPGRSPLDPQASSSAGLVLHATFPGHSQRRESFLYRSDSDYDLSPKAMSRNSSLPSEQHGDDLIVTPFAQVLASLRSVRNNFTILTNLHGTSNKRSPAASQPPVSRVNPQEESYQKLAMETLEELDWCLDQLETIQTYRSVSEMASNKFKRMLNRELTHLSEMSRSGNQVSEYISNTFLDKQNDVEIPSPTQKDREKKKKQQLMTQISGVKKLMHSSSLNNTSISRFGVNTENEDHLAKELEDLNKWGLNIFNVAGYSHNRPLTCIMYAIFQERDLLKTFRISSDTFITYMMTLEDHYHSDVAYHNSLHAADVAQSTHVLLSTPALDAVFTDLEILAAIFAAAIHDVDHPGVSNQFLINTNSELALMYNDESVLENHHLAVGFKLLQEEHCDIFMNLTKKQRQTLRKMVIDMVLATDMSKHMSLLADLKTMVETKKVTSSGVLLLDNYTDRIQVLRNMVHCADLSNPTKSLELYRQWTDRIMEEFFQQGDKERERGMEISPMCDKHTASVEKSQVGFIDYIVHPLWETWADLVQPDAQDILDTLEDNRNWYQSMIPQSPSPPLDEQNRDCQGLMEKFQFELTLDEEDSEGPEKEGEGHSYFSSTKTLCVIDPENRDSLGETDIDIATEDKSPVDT
# Chain of Dual specificity protein kinase CLK4 (Homo sapiens) (Q9HAZ1 whole entry, looked up): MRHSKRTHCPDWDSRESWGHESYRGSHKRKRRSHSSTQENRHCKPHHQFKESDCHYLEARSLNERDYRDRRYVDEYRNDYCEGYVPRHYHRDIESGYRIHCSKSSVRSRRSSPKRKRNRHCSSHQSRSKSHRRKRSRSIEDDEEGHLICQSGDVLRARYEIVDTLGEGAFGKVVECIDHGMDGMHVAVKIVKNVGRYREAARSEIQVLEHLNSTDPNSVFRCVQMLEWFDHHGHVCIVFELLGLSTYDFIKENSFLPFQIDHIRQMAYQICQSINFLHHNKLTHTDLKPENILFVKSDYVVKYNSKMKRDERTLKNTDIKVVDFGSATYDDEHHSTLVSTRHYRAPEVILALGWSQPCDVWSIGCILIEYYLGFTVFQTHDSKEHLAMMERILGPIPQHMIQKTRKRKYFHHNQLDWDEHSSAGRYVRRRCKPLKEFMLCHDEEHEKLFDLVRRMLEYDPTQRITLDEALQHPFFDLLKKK
# Chain of Ubiquitin carboxyl-terminal hydrolase 1 (Homo sapiens) (O94782 whole entry, looked up): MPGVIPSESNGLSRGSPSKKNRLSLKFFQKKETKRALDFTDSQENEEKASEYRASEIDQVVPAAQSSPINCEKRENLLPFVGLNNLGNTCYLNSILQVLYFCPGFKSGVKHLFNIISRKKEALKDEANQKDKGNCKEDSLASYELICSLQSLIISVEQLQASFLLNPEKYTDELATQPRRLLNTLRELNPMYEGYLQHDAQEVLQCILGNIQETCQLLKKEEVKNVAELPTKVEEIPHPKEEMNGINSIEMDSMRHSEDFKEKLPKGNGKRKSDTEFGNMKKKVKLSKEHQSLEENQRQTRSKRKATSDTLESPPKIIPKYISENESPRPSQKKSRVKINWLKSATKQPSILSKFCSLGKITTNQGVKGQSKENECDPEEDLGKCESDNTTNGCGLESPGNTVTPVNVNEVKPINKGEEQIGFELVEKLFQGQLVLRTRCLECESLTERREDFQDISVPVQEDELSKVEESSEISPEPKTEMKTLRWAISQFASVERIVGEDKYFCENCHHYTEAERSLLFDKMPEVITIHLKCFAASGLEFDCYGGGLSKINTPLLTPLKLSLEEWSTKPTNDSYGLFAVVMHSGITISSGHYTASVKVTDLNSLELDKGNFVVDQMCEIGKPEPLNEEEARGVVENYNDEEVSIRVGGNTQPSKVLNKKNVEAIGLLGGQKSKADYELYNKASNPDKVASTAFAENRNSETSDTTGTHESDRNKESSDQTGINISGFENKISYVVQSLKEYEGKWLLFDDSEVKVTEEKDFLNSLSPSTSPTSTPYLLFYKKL
# Chain of Lysosomal acid glucosylceramidase (Homo sapiens) (P04062 whole entry, looked up): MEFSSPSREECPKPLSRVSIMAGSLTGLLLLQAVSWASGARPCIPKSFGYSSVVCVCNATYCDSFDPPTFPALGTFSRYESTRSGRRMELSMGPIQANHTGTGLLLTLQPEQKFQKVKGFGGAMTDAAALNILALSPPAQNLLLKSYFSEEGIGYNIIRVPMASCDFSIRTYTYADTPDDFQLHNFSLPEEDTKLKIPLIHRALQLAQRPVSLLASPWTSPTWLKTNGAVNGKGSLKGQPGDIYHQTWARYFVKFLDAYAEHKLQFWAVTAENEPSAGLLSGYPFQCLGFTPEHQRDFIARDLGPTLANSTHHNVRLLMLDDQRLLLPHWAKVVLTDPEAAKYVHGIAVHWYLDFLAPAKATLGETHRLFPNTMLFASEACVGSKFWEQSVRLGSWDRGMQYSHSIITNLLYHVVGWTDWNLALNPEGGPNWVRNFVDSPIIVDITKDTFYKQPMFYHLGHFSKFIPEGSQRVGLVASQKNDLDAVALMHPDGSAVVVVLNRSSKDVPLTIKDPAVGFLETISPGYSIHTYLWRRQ
# Chain of Glucocorticoid receptor (Homo sapiens) (P04150 whole entry, looked up, the tested form may be a part): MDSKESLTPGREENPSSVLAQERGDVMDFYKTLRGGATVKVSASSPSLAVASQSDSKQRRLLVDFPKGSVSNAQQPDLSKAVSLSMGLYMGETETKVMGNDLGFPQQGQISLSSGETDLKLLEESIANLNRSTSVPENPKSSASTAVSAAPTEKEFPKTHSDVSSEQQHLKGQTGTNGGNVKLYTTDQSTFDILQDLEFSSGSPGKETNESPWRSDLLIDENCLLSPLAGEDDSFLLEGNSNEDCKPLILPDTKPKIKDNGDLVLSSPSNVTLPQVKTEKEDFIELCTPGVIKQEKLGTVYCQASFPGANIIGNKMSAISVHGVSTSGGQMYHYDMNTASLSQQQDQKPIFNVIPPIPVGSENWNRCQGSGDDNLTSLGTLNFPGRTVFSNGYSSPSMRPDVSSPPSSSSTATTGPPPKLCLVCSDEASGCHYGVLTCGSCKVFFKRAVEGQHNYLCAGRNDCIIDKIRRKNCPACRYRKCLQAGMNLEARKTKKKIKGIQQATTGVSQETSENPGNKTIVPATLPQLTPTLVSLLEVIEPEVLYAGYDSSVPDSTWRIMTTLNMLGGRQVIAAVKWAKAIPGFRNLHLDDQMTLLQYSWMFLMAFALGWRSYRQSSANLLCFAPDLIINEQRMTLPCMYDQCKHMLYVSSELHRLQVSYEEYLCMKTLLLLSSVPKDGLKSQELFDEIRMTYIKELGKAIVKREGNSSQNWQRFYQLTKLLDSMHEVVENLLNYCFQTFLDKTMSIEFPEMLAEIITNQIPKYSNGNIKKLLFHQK
# Chain of Cytochrome P450 3A4 (Homo sapiens) (P08684 whole entry, looked up): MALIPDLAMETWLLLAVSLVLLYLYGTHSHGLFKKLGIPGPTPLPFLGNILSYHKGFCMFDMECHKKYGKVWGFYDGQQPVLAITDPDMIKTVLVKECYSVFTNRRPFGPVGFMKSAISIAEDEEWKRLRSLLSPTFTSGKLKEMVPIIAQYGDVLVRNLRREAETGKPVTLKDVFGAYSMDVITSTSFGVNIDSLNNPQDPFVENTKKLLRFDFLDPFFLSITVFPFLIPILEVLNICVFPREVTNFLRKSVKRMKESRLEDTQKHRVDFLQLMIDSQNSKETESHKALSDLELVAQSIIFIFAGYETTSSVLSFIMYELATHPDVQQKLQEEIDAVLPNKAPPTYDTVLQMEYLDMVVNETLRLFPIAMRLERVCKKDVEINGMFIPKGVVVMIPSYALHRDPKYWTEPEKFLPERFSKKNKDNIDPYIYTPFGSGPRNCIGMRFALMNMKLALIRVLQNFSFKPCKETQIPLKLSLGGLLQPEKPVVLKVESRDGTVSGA
# Chain of Cytochrome P450 1A2 (Homo sapiens) (P05177 whole entry, looked up): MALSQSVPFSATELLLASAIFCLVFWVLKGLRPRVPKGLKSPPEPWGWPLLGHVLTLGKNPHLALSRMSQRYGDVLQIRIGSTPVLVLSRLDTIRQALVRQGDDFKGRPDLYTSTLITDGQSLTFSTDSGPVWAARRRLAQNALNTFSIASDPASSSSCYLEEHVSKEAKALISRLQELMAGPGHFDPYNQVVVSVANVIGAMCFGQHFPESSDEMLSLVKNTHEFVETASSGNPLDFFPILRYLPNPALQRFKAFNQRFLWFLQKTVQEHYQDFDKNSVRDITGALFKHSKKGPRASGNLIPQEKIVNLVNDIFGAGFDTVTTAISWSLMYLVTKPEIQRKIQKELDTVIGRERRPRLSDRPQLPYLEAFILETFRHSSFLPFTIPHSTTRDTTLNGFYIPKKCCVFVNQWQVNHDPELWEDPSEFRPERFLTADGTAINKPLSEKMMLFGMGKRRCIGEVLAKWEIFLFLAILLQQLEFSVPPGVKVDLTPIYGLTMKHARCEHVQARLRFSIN
Compound,Potency [1],"activity change, negative = inhibition [2]","activity change, negative = inhibition [3]","activity, negative = inhibition [4]",Potency [5],Potency [6],Potency [7],Potency [8],"activity change, negative = inhibition [9]","max response [9, 17] [%]","max response [9, 18] [%]",Potency [10],Potency [11],Potency [12],Potency [13],Potency [14],Potency [15],Potency [16]
COc1ccc(-n2c(=O)c(-c3ccc(F)cc3)nc3cnc(N4CCNCC4)nc32)cc1,> 11.4 µM (inactive),-1.98% (inactive),27.8% (inactive),9.23% (inactive),> 9.22 µM (inactive),> 46 µM (inactive),inactive,inactive,0.369% (inactive),11.2,12.6,inactive,inactive,inactive,inactive,–,–,–
COc1cccc(Cn2c(=O)c(-c3ccccc3)nc3cnc(N4CCN(C)CC4)nc32)c1,> 11.4 µM (inactive),–,–,–,> 9.22 µM (inactive),> 46 µM (inactive),–,inactive,-6.14% (inactive),6.94,-0.577,inactive,inactive,inactive,inactive,inactive,inactive,–
CN1CCN(c2ncncc2-c2ccccc2Cl)CC1,> 11.4 µM (inactive),-12.3% (inactive),–,-1.1% (inactive),> 46 µM (inactive),> 46 µM (inactive),inactive,inactive,-1.74% (inactive),8.31,3.53,inactive,inactive,inactive,inactive,2.51 µM (active),inactive,1.58 µM (active)
COCCn1c(=O)c(-c2ccc(OC)cc2)nc2cnc(N3CCN(C)CC3)nc21,> 11.4 µM (inactive),29.4% (inactive),–,–,> 9.22 µM (inactive),> 46 µM (inactive),inactive,inactive,6% (inactive),16,21,inactive,inactive,inactive,inactive,–,–,–
COc1cccc(-c2nc(NC3CCNCC3)c3ccccc3n2)c1,> 11.4 µM (inactive),14.7% (inactive),23.4% (inactive),5.39% (inactive),–,–,inactive,inactive,4.76% (inactive),12.9,4.05,11.2 µM (active),11.2 µM (active),12.6 µM (active),inactive,12.6 µM (active),inactive,–
COc1cccc(Cn2c(=O)c(-c3cc(F)cc(F)c3)nc3cnc(N4CCNCC4)nc32)c1,> 11.4 µM (inactive),117% [activator] (active),225% [activator] (active),–,> 9.22 µM (inactive),> 46 µM (inactive),–,inactive,-13.2% (inactive),-15.6,-28.1,inactive,inactive,inactive,–,inactive,inactive,–
CN(C)Cc1ccccc1-c1cc(NCc2cccs2)ncn1,> 11.4 µM (inactive),9.46% (inactive),–,1.42% (inactive),> 46 µM (inactive),> 46 µM (inactive),inactive,inactive,3.12% (inactive),23.4,25.3,inactive,inactive,inactive,inactive,25.1 µM (active),inactive,–
CN1CCN(c2ncncc2-c2ccoc2)CC1,> 11.4 µM (inactive),-0.0355% (inactive),-13% (inactive),-4.34% (inactive),> 46 µM (inactive),> 46 µM (inactive),inactive,inactive,5.79% (inactive),23.7,30.3,inactive,inactive,inactive,inactive,–,inactive,7.94 µM (active)
CN(C)Cc1ccccc1-c1nccc(Nc2ccc(F)cc2)n1,10.8 µM (inactive),7.82% (inactive),–,-5.3% (inactive),> 46 µM (inactive),> 46 µM (inactive),inactive,–,5.52% (inactive),21.6,26.6,inactive,inactive,inactive,inactive,3.16 µM (active),inactive,–
COc1ccc(Oc2ncc3nc(-c4ccc(Cl)cc4)c(=O)n(C4CC4)c3n2)cc1,> 11.4 µM (inactive),-19.7% (inactive),2.73% (inactive),-1.97% (inactive),> 9.22 µM (inactive),> 46 µM (inactive),inactive,–,4.67% (inactive),-1.25,5.63,inactive,inactive,inactive,inactive,–,–,–
O=c1cnc2cnc(N3CCNCC3)nc2n1C1CC1,> 11.4 µM (inactive),-8.15% (inactive),-1.86% (inactive),-7.26% (inactive),> 9.22 µM (inactive),> 46 µM (inactive),inactive,inactive,0.852% (inactive),9.12,7.84,inactive,inactive,inactive,inactive,–,–,–
